In PubChem BioAssay (Tox21):
Where “and” joins values, the source holds several entries; their conditions need not be identical. Identical values can stand only once. Inconclusive results are not listed. Calls of active or inactive are those of the source. Unless noted, calls follow the shape of the dose curve; as a rule, active = well fitted curve in the direction sought with a large enough effect in the repeat runs; inconclusive = weak or mixed curves; inactive = no such curve, though single readings can be large; an effect the other way counts as inactive or inconclusive.

How the values were obtained:
[1] = qHTS assay for small molecules that induce genotoxicity in human embryonic kidney cells expressing luciferase-tagged ATAD5 (AID 651632); settings: HEK293T ATAD5-luciferase induction, 16 h; series mostly up to 83.3 µM; also: nearly all actives have a fitted effect of over 15% in size
Method in brief: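 ATAD5-luc HEK293T, 2,000 cells/well; cpd or DMSO pin-transferred; 16 hr, 37C/5% CO2; Amplite 30 min RT; luminescence.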

[2] = qHTS assay for small molecule agonists of the p53 signaling pathway - cell viability (AID 651633; calls by dose curve; also: nearly all actives have a fitted effect of over 30% in size; also: potency is read from the fitted curve at half-maximal effect); settings: p53RE-bla HCT-116 viability, ATP luminescence, 16 h; series mostly up to 83.3 µM
Method in brief: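 p53RE-bla cells were treated with compound for 16 hours at 37 C. Cytotoxicity was then measured as CellTiter-Glo luminescence after 30 min at room temperature.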

[3] = qHTS assay for small molecules that induce genotoxicity in human embryonic kidney cells expressing luciferase-tagged ATAD5 - cell viability (AID 651634; calls by dose curve; also: nearly all actives have a fitted effect of over 25% in size; also: potency is read from the fitted curve at half-maximal effect); settings: HEK293T ATAD5-luc cells viability, CellTiter-Fluor, 15.5 h; series mostly up to 83.3 µM
Method in brief: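 Fluorescence from CellTiter-Fluor, reporting protease activity within live cells, served as the viability read-out. HEK293T cells carrying luciferase-tagged ATAD5 had been treated with compound for 15.5 hr at 37C.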

[4] = qHTS assay for small molecule disruptors of the mitochondrial membrane potential - cell viability (AID 720634; calls by dose curve; also: nearly all actives have a fitted effect of over 20% in size; also: potency is read from the fitted curve at half-maximal effect); settings: HepG2 viability, ATP luminescence (CellTiter-Glo), 1 h; series mostly up to 83.2 µM
Method in brief: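 Cells: HepG2, 2,000/well, attached overnight. Compound 1 hr, 37 C/5% CO2. +m-MPI dye, +CellTiter-Glo 30 min RT. Readout: luminescence (ATP).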

[5] = qHTS assay to test for compound auto fluorescence at 590 nm (red) in HepG2 cells (AID 720674); settings: HepG2 autofluorescence, red 540/590 nm, 1 h; series mostly up to 91.3 µM
Method in brief: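 Fluorescence at 590 nm emission following 540 nm excitation was recorded from HepG2 wells one hour after compound transfer, with DMSO-only wells as vehicle and Rose Bengal sodium equivalency as the scale.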

[6] = qHTS assay to test for compound auto fluorescence at 535 nm (green) in HepG2 cells (AID 720675); settings: green autofluorescence 485/535 nm, 1 h; series mostly up to 91.3 µM
[7] = qHTS assay to test for compound auto fluorescence at 460 nm (blue) in HEK293 cells (AID 720678); settings: blue autofluorescence 405/460 nm; series mostly up to 91.3 µM
Method in brief: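 HEK293, 2,000 cells/well, 10% dialyzed FBS; attach 4-5 hr 37C; pin compound or DMSO; o/n 37C/5% CO2; fluorescence 405/460 nm; triamterene-equivalent units.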

[8] = qHTS assay to test for compound auto fluorescence at 590 nm (red) in HEK293 cells (AID 720679); settings: red autofluorescence 540/590 nm; series mostly up to 91.3 µM
Method in brief: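 Intensity at 540nm excitation and 590nm emission is reported as Rose Bengal sodium-equivalent autofluorescence. Measurements followed overnight exposure (37C, 5% CO2) of HEK293 cells, 2,000 per well, to 23 nL compound.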

[9] = qHTS assay for small molecule disruptors of the mitochondrial membrane potential (AID 720635); settings: HepG2 mitochondrial membrane potential, Mito-MPS dye ratio; series mostly up to 83.2 µM; also: potency is read from the fitted curve at half-maximal effect
Method in brief: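 HepG2 cells exposed to compound 1 hr at 37C, then Mito-MPS dye 30 min. Ratio read of aggregate (540/590 nm) versus monomer (490/535 nm) fluorescence.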
% is scaled to controls: 0 for no effect and ±100 for the full control effect.

CNCc1cc(F)ccc1Oc1ccc(Cl)c(Cl)c1
inactive: Potency [1] | Potency [2] | Potency [3] | Potency [4] | Potency [5] | Potency [6] | Potency [7] | Potency [8]

Cc1cc(CCN2CCN(c3nsc4ccccc34)CC2)cc2c1NC(=O)CC2(C)C
active: Potency [2] 43.3 µM | Potency [3] 61.1 µM | Potency [4] 54.5 µM
inactive: Potency [1] | Potency [5] | Potency [6] | Potency [7] | Potency [8]

Nc1c(Cl)cc(Cl)cc1Cl
inactive: Potency [1] | Potency [2] | Potency [3] | Potency [4] | Potency [5] | Potency [6] | Potency [7] | Potency [8]

CC[C@H]1O[C@]2(CC[C@@H]1C)C[C@@H]1C[C@@H](C/C=C(\C)C[C@@H](C)/C=C/C=C3\CO[C@@H]4[C@H](O)C(C)=C[C@@H](C(=O)O1)[C@]34O)O2
inactive: Potency [1] | Potency [5] | Potency [6] | Potency [7] | Potency [8]
active: Potency [2] 12.1 µM | Potency [3] 54 µM | Potency [4] 68 µM | Potency [9] 21.5 µM

CCc1oc2ccccc2c1C(=O)c1cc(Br)c(O)c(Br)c1
inactive: Potency [1] | Potency [3] | Potency [5] | Potency [6] | Potency [7] | Potency [8]
active: Potency [2] 26.6 µM | Potency [9] 5.96 µM

CCOC(=O)O[C@H](C)OC(=O)c1ccc2c(c1)cc(C(=O)NC1CCN(C(C)C)CC1)n2Cc1cc(-c2ccc(Cl)s2)on1
inactive: Potency [1] | Potency [5] | Potency [6] | Potency [7] | Potency [8]
active: Potency [2] 25.5 µM | Potency [3] 57.1 µM | Potency [9] 64.1 µM

CCCCCCCCCCCCCCCCCC[N+](C)(C)Cc1ccccc1
active: Potency [2] 24.6 µM | Potency [3] 55 µM | Potency [4] 69.2 µM | Potency [9] 15.5 µM
inactive: Potency [1] | Potency [5] | Potency [6] | Potency [7] | Potency [8]

CCc1cc(SCc2sc(-c3ccc(C(F)(F)F)cc3)nc2CN2CCN(c3ccc(OC)cc3)CC2)ccc1OCC(=O)O
inactive: Potency [1] | Potency [4] | Potency [5] | Potency [6] | Potency [7] | Potency [8]
active: Potency [2] 9.69 µM | Potency [3] 48.6 µM | Potency [9] 19.3 µM

C[C@]12CCC(=O)C=C1CC[C@@H]1[C@@H]2[C@@H](O)C[C@@]2(C)[C@H]1CC[C@]2(O)C(=O)COC(=O)CCC(=O)O
inactive: Potency [1] | Potency [2] | Potency [3] | Potency [4] | Potency [5] | Potency [6] | Potency [7] | Potency [8]

CCCCN1CCCC[C@H]1C(=O)Nc1c(C)cccc1C
inactive: Potency [1] | Potency [2] | Potency [3] | Potency [4] | Potency [5] | Potency [6] | Potency [7] | Potency [8]

O=C(c1ccc(O)cc1O)c1ccc(O)cc1O
inactive: Potency [1] | Potency [2] | Potency [3] | Potency [4] | Potency [5] | Potency [6] | Potency [7] | Potency [8]
active: Potency [9] 12.2 µM and 7.7 µM

CCCCCCCCCCCCCCCCCC[N+](C)(C)C
inactive: Potency [1] | Potency [5] | Potency [6] | Potency [7] | Potency [8]
active: Potency [2] 61.3 µM | Potency [3] 61.3 µM | Potency [9] 48.7 µM

CCCCN(CCCC)C(=O)N(CCCC)CCCC
inactive: Potency [1] | Potency [2] | Potency [3] | Potency [5] | Potency [6] | Potency [7] | Potency [8]

Cc1cc(O)c(Cl)c(C)c1Cl
active: Potency [2] 68.6 µM | Potency [3] 61.1 µM | Potency [4] 54.5 µM | Potency [9] 1.93 µM
inactive: Potency [1] | Potency [5] | Potency [6] | Potency [7] | Potency [8]

O=C(Oc1cccc2cccnc12)c1ccccc1
inactive: Potency [1] | Potency [2] | Potency [3] | Potency [4] | Potency [5] | Potency [6] | Potency [7] | Potency [8]

O=C1c2c(O)ccc(Nc3ccc(CCO)cc3)c2C(=O)c2c([N+](=O)[O-])ccc(O)c21
inactive: Potency [1] | Potency [2] | Potency [4] | Potency [5] | Potency [6] | Potency [7] | Potency [8]
active: Potency [3] 48.6 µM | Potency [9] 1.93 µM

C[n+]1cc2c3c(ccc2c2ccc4cc5c(cc4c21)OCO5)OCO3
inactive: Potency [1] | Potency [5] | Potency [6] | Potency [7] | Potency [8]
active: Potency [2] 1.5 µM | Potency [3] 11.9 µM | Potency [4] 11.9 µM | Potency [9] 8.41 µM

Cc1cccc(CN2CCN(C(c3ccccc3)c3ccc(Cl)cc3)CC2)c1 (configuration not stated)
inactive: Potency [1] | Potency [3] | Potency [4] | Potency [9] | fluorescence, relative to Rose Bengal [5] -0.676% [at 18.6 µM] | fluorescence, % of fluorescein control [6] 0.0228% [at 18.6 µM] | fluorescence, % of triamterene [7] 0.0825% [at 18.6 µM] | fluorescence, % of fluorescent control [8] 0.431% [at 18.6 µM]

Fc1ccc(C(c2ccc(F)cc2)N2CCN(C/C=C/c3ccccc3)CC2)cc1
active: Potency [2] 3.76 µM
inactive: Potency [1] | Potency [4] | Potency [5] | Potency [6] | Potency [7] | Potency [8]
